# Measured values reported in the supplement of paper PMC10037445.
# In all, about 2,900 compounds were measured (“NF-kB SEAP reporter activity, fold change vs agonist alone”: median about 0.99, highest 2% from about 2.6 on). The sample as a whole holds a higher share of the highest values than the screen did.
# Key:
# [1] = tested on: RAW-Dual; experiment: NF-kB SEAP reporter activity, fold change vs agonist alone; higher = enhanced NF-kB activity; details: library stock concentration (final ~1000-fold dilution): 10 mM
# How it was run: (§1)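 Library stock was pin-tooled at 50 nL into 384-well plates of RAW-Dual macrophages (50,000 cells/well, DMEM), followed 1 h later by a PRR agonist, and the cells were kept at 37 °C, 5% CO2. Supernatant collected after 20 hours was read for IRF by QuantiLuc luminescence and for NF-κB by QuantiBlue absorbance at 620 nm. Reporter activity is fold change over agonist-alone wells, and a well counted as cytotoxic when its IncuCyte confluency was below 70% of agonist controls in both mask sets.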
# [2] = tested on: RAW-Dual; experiment: NF-kB SEAP reporter activity, fold change vs agonist alone; cytotoxicity flag (confluency mask): not cytotoxic; higher = enhanced NF-kB activity
# How it was run: as §1
# [3] = tested on: RAW-Dual; experiment: NF-kB SEAP reporter activity, fold change vs agonist alone; cytotoxicity flag (confluency mask): cytotoxic (confluency <70% of control); higher = enhanced NF-kB activity
# How it was run: as §1
# [4] = cytotoxicity flag (confluency mask): not cytotoxic, agonist: Imiquimod (TLR7) […]
# [5] = cytotoxicity flag (confluency mask): not cytotoxic, agonist: MPLA (TLR4) […]
# [6] = agonist: ODN 1826 (TLR9) 0.5 ug/mL
# [7] = agonist: Pam2CSK4 (TLR2/6) 0.1 ug/mL
# [8] = agonist: Pam3CSK4 (TLR2/1) 0.1 ug/mL
compound,measurement,setting,value
CCCCNc1ccc(C(=O)OCCN(C)C)cc1.Cl,NF-kB SEAP reporter activity,[1]; [4],0.843
same,NF-kB SEAP reporter activity,[1]; [5],1.04
CCCCNNC(=O)c1ccc(Br)cc1,NF-kB SEAP reporter activity,[1]; [4],1.95
same,NF-kB SEAP reporter activity,[1]; [5],2.28
CCCCNNC(=O)c1ccc(Br)cc1 (library stock concentration (final ~1000-fold dilution): 10 mM),NF-kB SEAP reporter activity,[2]; agonist: LPS (TLR4) 0.1 ug/mL,3.15
same,NF-kB SEAP reporter activity,[2]; [6],2.18
same,NF-kB SEAP reporter activity,[2]; [7],0.64
same,NF-kB SEAP reporter activity,[2]; [8],0.656
CS(=O)(=O)n1cc2c(n1)CN(C1COC(c3cc(F)ccc3F)C(N)C1)C2 (stereo not drawn) (library stock concentration (final ~1000-fold dilution): 10 mM),NF-kB SEAP reporter activity,[2]; agonist: LPS (TLR4) 0.1 ug/mL,1.1
same,NF-kB SEAP reporter activity,[2]; [6],0.91
same,NF-kB SEAP reporter activity,[2]; [7],1
same,NF-kB SEAP reporter activity,[2]; [8],0.974
CS(=O)(=O)n1cc2c(n1)CN(C1COC(c3cc(F)ccc3F)C(N)C1)C2 (stereo not drawn),NF-kB SEAP reporter activity,[1]; [4],0.931
same,NF-kB SEAP reporter activity,[1]; [5],1.03
Cc1ccc(-n2nc(C(C)(C)C)cc2NC(=O)Nc2ccc(OCCN3CCOCC3)c3ccccc23)cc1 (library stock concentration (final ~1000-fold dilution): 10 mM),NF-kB SEAP reporter activity,[2]; agonist: LPS (TLR4) 0.1 ug/mL,0.477
same,NF-kB SEAP reporter activity,[2]; [6],0.449
same,NF-kB SEAP reporter activity,[2]; [7],0.129
same,NF-kB SEAP reporter activity,[2]; [8],0.226
Cc1ccc(-n2nc(C(C)(C)C)cc2NC(=O)Nc2ccc(OCCN3CCOCC3)c3ccccc23)cc1,NF-kB SEAP reporter activity,[1]; [4],0.455
same,NF-kB SEAP reporter activity,[1]; [5],0.804
O=C(Cc1ccc(-c2ccc(OCCN3CCOCC3)cc2)cn1)NCc1ccccc1 (library stock concentration (final ~1000-fold dilution): 10 mM),NF-kB SEAP reporter activity,[2]; agonist: LPS (TLR4) 0.1 ug/mL,4.55
same,NF-kB SEAP reporter activity,[2]; [6],3.36
same,NF-kB SEAP reporter activity,[2]; [7],2
same,NF-kB SEAP reporter activity,[2]; [8],2.39
O=C(NCCN1CCOCC1)c1ccc(Cl)cc1,NF-kB SEAP reporter activity,[1]; [4],1.74
same,NF-kB SEAP reporter activity,[1]; [5],1.82
O=C(NCCN1CCOCC1)c1ccc(Cl)cc1 (library stock concentration (final ~1000-fold dilution): 10 mM),NF-kB SEAP reporter activity,[2]; agonist: LPS (TLR4) 0.1 ug/mL,1.32
same,NF-kB SEAP reporter activity,[2]; [6],1.86
same,NF-kB SEAP reporter activity,[2]; [7],1.18
same,NF-kB SEAP reporter activity,[2]; [8],1.17
O=C(Cc1ccc(-c2ccc(OCCN3CCOCC3)cc2)cn1)NCc1ccccc1,NF-kB SEAP reporter activity,[1]; [4],2.63
same,NF-kB SEAP reporter activity,[1]; [5],2.26
C=CC(=O)N1CC(Nc2ncnc3[nH]ccc23)CCC1C (stereo not drawn) (library stock concentration (final ~1000-fold dilution): 10 mM),NF-kB SEAP reporter activity,[2]; agonist: LPS (TLR4) 0.1 ug/mL,0.655
same,NF-kB SEAP reporter activity,[2]; [6],0.682
same,NF-kB SEAP reporter activity,[2]; [7],0.56
same,NF-kB SEAP reporter activity,[2]; [8],0.738
C=CC(=O)N1CC(Nc2ncnc3[nH]ccc23)CCC1C (stereo not drawn),NF-kB SEAP reporter activity,[1]; [4],0.572
same,NF-kB SEAP reporter activity,[1]; [5],0.785
CNCCC(Oc1cccc2ccccc12)c1cccs1 (stereo not drawn),NF-kB SEAP reporter activity,"[1]; cytotoxicity flag (confluency mask): cytotoxic (confluency <70% of control), agonist: MPLA (TLR4) […]",1.98
CNCCC(Oc1cccc2ccccc12)c1cccs1 (stereo not drawn) (library stock concentration (final ~1000-fold dilution): 10 mM),NF-kB SEAP reporter activity,[3]; agonist: LPS (TLR4) 0.1 ug/mL,1.1
same,NF-kB SEAP reporter activity,[3]; [6],0.191
same,NF-kB SEAP reporter activity,[3]; [7],0.797
same,NF-kB SEAP reporter activity,[3]; [8],0.525
OCC1OC(c2ccc(Cl)c(Cc3ccc(OC4CCOC4)cc3)c2)C(O)C(O)C1O (stereo not drawn) (library stock concentration (final ~1000-fold dilution): 10 mM),NF-kB SEAP reporter activity,[2]; agonist: LPS (TLR4) 0.1 ug/mL,1.12
same,NF-kB SEAP reporter activity,[2]; [6],1.07
same,NF-kB SEAP reporter activity,[2]; [7],0.963
same,NF-kB SEAP reporter activity,[2]; [8],0.983
OCC1OC(c2ccc(Cl)c(Cc3ccc(OC4CCOC4)cc3)c2)C(O)C(O)C1O (stereo not drawn),NF-kB SEAP reporter activity,[1]; [4],0.973
same,NF-kB SEAP reporter activity,[1]; [5],1.06
COc1ccc(S(=O)(=O)NCc2ccc(C(=O)NCCc3ccc(Cl)cn3)cc2)cc1 (library stock concentration (final ~1000-fold dilution): 10 mM),NF-kB SEAP reporter activity,[2]; agonist: LPS (TLR4) 0.1 ug/mL,1.36
same,NF-kB SEAP reporter activity,[2]; [6],1.15
same,NF-kB SEAP reporter activity,[2]; [7],0.849
same,NF-kB SEAP reporter activity,[2]; [8],1.49
COc1ccc(CNC(=O)Nc2ncc([N+](=O)[O-])s2)cc1,NF-kB SEAP reporter activity,[1]; [4],1.2
same,NF-kB SEAP reporter activity,[1]; [5],1.68
O=C(Nc1ncc([N+](=O)[O-])s1)c1ccccc1O,NF-kB SEAP reporter activity,[1]; [5],0.945
COc1ccc(CNC(=O)Nc2ncc([N+](=O)[O-])s2)cc1 (library stock concentration (final ~1000-fold dilution): 10 mM),NF-kB SEAP reporter activity,[2]; agonist: LPS (TLR4) 0.1 ug/mL,2.74
same,NF-kB SEAP reporter activity,[2]; [6],1.64
same,NF-kB SEAP reporter activity,[2]; [7],0.864
same,NF-kB SEAP reporter activity,[2]; [8],1.32
COc1ccc(S(=O)(=O)NCc2ccc(C(=O)NCCc3ccc(Cl)cn3)cc2)cc1,NF-kB SEAP reporter activity,[1]; [4],0.318
same,NF-kB SEAP reporter activity,[1]; [5],1.19
O=C(Nc1ncc([N+](=O)[O-])s1)c1ccccc1O (library stock concentration (final ~1000-fold dilution): 10 mM),NF-kB SEAP reporter activity,[2]; agonist: LPS (TLR4) 0.1 ug/mL,0.954
same,NF-kB SEAP reporter activity,[2]; [6],1.21
same,NF-kB SEAP reporter activity,[2]; [7],0.573
same,NF-kB SEAP reporter activity,[2]; [8],0.684
COCCOc1cnc2ccn(C(C)c3nnc4c(F)cc(-c5cnn(C)c5)cn34)c(=O)c2c1 (stereo not drawn),NF-kB SEAP reporter activity,[1]; [4],1.01
same,NF-kB SEAP reporter activity,[1]; [5],1.01
COCCOc1cnc2ccn(C(C)c3nnc4c(F)cc(-c5cnn(C)c5)cn34)c(=O)c2c1 (stereo not drawn) (library stock concentration (final ~1000-fold dilution): 10 mM),NF-kB SEAP reporter activity,[2]; agonist: LPS (TLR4) 0.1 ug/mL,1.54
same,NF-kB SEAP reporter activity,[2]; [6],1.11
same,NF-kB SEAP reporter activity,[2]; [7],1.11
same,NF-kB SEAP reporter activity,[2]; [8],1.13
CCCCCCCCCCCCCCCC(=O)OCC(O)C1OC(O)=C(O)C1=O (stereo not drawn),NF-kB SEAP reporter activity,[1]; [4],0.898
same,NF-kB SEAP reporter activity,[1]; [5],1.01
CCCCCCCCCCCCCCCC(=O)OCC(O)C1OC(O)=C(O)C1=O (stereo not drawn) (library stock concentration (final ~1000-fold dilution): 10 mM),NF-kB SEAP reporter activity,[2]; agonist: LPS (TLR4) 0.1 ug/mL,1.15
same,NF-kB SEAP reporter activity,[2]; [6],0.825
same,NF-kB SEAP reporter activity,[2]; [7],0.949
same,NF-kB SEAP reporter activity,[2]; [8],0.67
